Assay results: ChEMBL document CHEMBL1157539, “Thousands of chemical starting points for antimalarial lead identification” (Nature, 2010)

Key:
Format in all cases: functional
Plasmodium falciparum [1] = experiment: GSK_TCMDC: Inhibition of Plasmodium falciparum 3D7 in whole red blood cells, using parasite LDH activity as an index of growth. Test compounds present at 2uM
Plasmodium falciparum [2] = experiment: GSK_TCMDC: Inhibition of Plasmodium falciparum Dd2 in whole red blood cells, using parasite LDH activity as an index of growth. Test compounds present at 2uM
HepG2 = experiment: GSK_TCMDC: Percent inhibition of human HepG2 cell line. Test compounds present at 10uM.

| SMILES | Inhibition (Plasmodium falciparum [1]) | Inhibition (Plasmodium falciparum [2]) | Inhibition (HepG2) |
| --- | --- | --- | --- |
| O=C(/C=C/c1ccc(Cl)c(Cl)c1)NCCCCCN1CCC(NC(=S)Nc2ccc(F)cc2F)CC1 | 100% | 18% | 20% |
| CC(C)C(=O)ONC1=NC(=N)N(OCCCOc2cc(Cl)c(Cl)cc2Cl)C(C)(C)N1 | 95% | 96% | 64% |
| FC(F)(F)c1ccc2[nH]c(-c3ccc(-c4ccc(CN5CCN(c6cnccn6)CC5)cc4)s3)nc2c1.O=C(O)C(F)(F)F | 100% | 99% | 23% |
| CNc1ccc(CNCc2cccc(-c3ccc(-c4nc5cc(C(F)(F)F)ccc5[nH]4)cc3)c2)cc1.O=C(O)C(F)(F)F | 100% | 100% | 21% |
| CN1CCC(NC(=O)c2cccc(Nc3cc(Nc4cccc(Br)c4)ncn3)c2)CC1 | 94% | 6% | 25% |
| CC1N=C(N)N=C(N)N1OCc1ccccc1.Cl (stereo not drawn) | 94% | 72% | 62% |
| NCCCN(Cc1ccc(Cl)c(Cl)c1)C(=O)Nc1ccc(Cl)c(Cl)c1 | 93% | 41% | 100% |
| CS(=O)(=O)Nc1ccc2[nH]cc(C3CCN(CCCCCNC(=O)/C=C/c4ccc(Cl)c(Cl)c4)CC3)c2c1 | 100% | 0% | 1% |
| CCOc1cc(Cc2cnc(N)nc2N)cc(OCC)c1OCCCCC(=O)OC | 95% | 0% | 0% |
| CCn1ncc2c(N3CCCC3=O)cc(C(=O)N[C@@H](Cc3ccccc3)[C@H](O)CNC(C)(C)c3cccc(OC)c3)cc21 | 98% | 97% | 6% |
| CCOC(=O)C1=C(C)NC(Cn2ccnc2)=C(C(=O)OCC)C1c1ccc(C(C)(C)C)cc1.Cl (stereo not drawn) | 100% | 33% | 8% |
| CN1C(C)(C)CC(NC(=O)c2ccc(-c3cc4cc(Cl)c(Cl)cc4[nH]3)o2)CC1(C)C | 100% | 43% | 21% |
| CC(C)C1CCc2nc(N)nc(N)c2C1.Cl (stereo not drawn) | 95% | 0% | 70% |
| O=C(Nc1cccc(C(F)(F)F)c1)c1ccc(S(=O)(=O)NCC2CCCN(CC3CCCCC3)C2)cc1.O=C(O)C(F)(F)F (stereo not drawn) | 95% | 9% | 26% |
| COC(=O)c1cccc(NC(=O)NCCNc2ccnc(Nc3ccc(F)cc3)n2)c1 | 93% | 5% | 10% |
| CON(C)C(=O)[C@@H](CCCCNC(=O)OCc1ccccc1)NC(=O)OC(C)(C)C | 98% | 0% | 5% |

| SMILES | Inhibition (Plasmodium falciparum [1]) | Inhibition (Plasmodium falciparum [2]) | Inhibition (HepG2) |
| --- | --- | --- | --- |
| Cc1ccc(-c2nc3ccccc3o2)cc1NCc1cc(Cc2ccccc2)ccc1O | 82% | 50% | 45% |
| CN1CCN(CCCN(Cc2csc(-c3ccc(CNCc4ccccc4)cc3)n2)S(=O)(=O)c2cccc3cccnc23)CC1.O=C(O)C(F)(F)F | 89% | 32% | 5% |
| COc1ccc(Nc2ncc3c(-c4cccc(NC(=O)Cc5ccc(O)cc5)c4)c[nH]c3n2)cc1OC | 100% | 99% | 48% |
| O=C(NCC1CC1)C1CCN(C(c2ccccc2)c2ccc(Cl)c(Cl)c2)CC1 (stereo not drawn) | 97% | 96% | 7% |
| O=C(O)C(F)(F)F.OC1CCCN(Cc2cccc(-c3ccc(-c4nc5cc(F)ccc5[nH]4)cc3)c2)C1 (stereo not drawn) | 100% | 42% | 16% |
| COc1ccc(Nc2nccc(-c3c(-c4cccc(NC(=O)c5c(F)cccc5F)c4)nn4ccccc34)n2)cc1Cl | 95% | 71% | 61% |
| O=C(/C=C/c1ccc(Cl)c(Cl)c1)N1CCC(CNCc2cccc3cc[nH]c23)CC1 | 85% | 14% | 1% |
| COc1ccc(C2CCN(CCN3CCC(NC(=O)c4cccc(-c5ccncc5)c4)CC3)CC2)c(OC)c1 | 94% | 24% | 7% |
| CCCCc1cc(O)c2c(c1)OC(C)(C)C=C2C1=CCN(Cc2ccccc2)CC1 | 98% | 3% | 9% |
| Cc1ccccc1C1CCN(C2CCC(NC(=O)/C=C/c3cccc(C(F)(F)F)c3)CC2)CC1 (stereo not drawn) | 100% | 54% | 96% |
| CN1CC[C@@H](Oc2cc(Nc3nc(-c4ccc(C#N)cc4)cs3)ccc2Cl)C1.Cl | 99% | 24% | 12% |
| O=C(N[C@H]1CCN(Cc2ccc(OCCN3CCNCC3)c(Br)c2)C1)c1ccc(Cl)c(Cl)c1.O=C(O)C(F)(F)F | 100% | 36% | 69% |
| O=C1COC2(CN1C1CCN(Cc3ccc(O)c(Cl)c3)C1)c1ccccc1-c1ccccc12.O=CO (stereo not drawn) | 93% | 63% | 5% |
| CCc1cc(Cc2cnc(N)nc2N)cc(CC)c1OC | 90% | 12% | 3% |
| Brc1cc(Br)c2c(c1)C(NCCCNC1CCNc3c(Br)cc(Br)cc31)CCN2 (stereo not drawn) | 98% | 25% | 18% |
